About 1,900 (0.58%) of roughly 330,000 compounds were called active. Roughly 4% stayed inconclusive and do not appear here. Not all results are given here. Results with a measured potency or affinity are listed apart. A number with no mark means an inactive call. Rule as the data show it: inconclusive = inhibition above about 70% without an active follow-up result; inactive = below that.

Broadly, the inhibition is the drop in the measured response relative to a control, in per cent.

The assay can be described thus: M. tuberculosis growth inhibition, HTS (AID 449762).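 Also: bacterial growth assessed after seven days of incubation.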 To be noted: M. tuberculosis H37Rv growth inhibition, 7H9 media; at 25 µM; stronger effect = higher value.
For `Cc1occc1-c1nnc(SCC(=O)NCCc2ccccc2)n1Cc1ccccc1`, the inhibition was 1.99%.
`Cc1occc1-c1nnc(SCC(=O)Nc2ccccn2)o1`: the inhibition was 36.7%.
For `CC(C)(C)c1ccc(-c2nnc(SCC(=O)NC3CCS(=O)(=O)C3)n2N)cc1` (stereo not drawn) the value was 1.59%; for `COc1cc(CC(=O)OCC(=O)Nc2ccc3c(c2)OCO3)cc(OC)c1OC`, 0.09%.
As to `COc1ccc(C2=NOC(Cn3nc(C(=O)O)cc3-c3ccccc3)C2)cc1` (stereo not drawn), the inhibition was -10.9%.
`O=C(Cn1ccc2ccccc2c1=O)NCCC(=O)N1CCN(c2ccccc2)CC1`: the inhibition was 2.9%.
Regarding `O=C(CSc1nc(=O)n(CCCN2CCOCC2)c2c1CCCC2)Nc1ccc(F)cc1`, the inhibition is -5.62%.
Next, `Cc1cccc(C)c1NC(=O)N1CCCCCCC1`: -5.98%; `C#CCOCCOCCOCCNc1nc(N2CCN(C(=O)CCCCCCCCCCNC(=O)[C@H](CCCCN)n3cc(CCO)nn3)CC2)nc(N2CCN(C(=O)CCCCCCCCCCNC(=O)[C@H](CCCCN)n3cc(CCCC(=O)O)nn3)CC2)n1`: 24.8%.
`C#CCOCCOCCOCCNc1nc(N2CCN(C(=O)CCCCCCCCCCNC(=O)[C@H](CCCCN)n3cc(CCCC(=O)O)nn3)CC2)nc(N2CCN(C(=O)CCCCCCCCCCNC(=O)[C@H](CCCCN)n3cc(CCCC(=O)O)nn3)CC2)n1`: the inhibition was -1.93%.
With `CC(C)CNC(=O)COC(=O)C1c2ccccc2Oc2ccccc21`, the inhibition was 9.4%.
Next, `N#CCC(=O)Nc1ccc(C(=O)OCC(=O)c2ccc3c(c2)OCCO3)cc1`: -4.26%.
For the molecule `CCC(C(=O)Nc1ccc(OC)c(Cl)c1)c1ccccc1` (stereo not drawn), the inhibition is -3.28%.
Regarding `O=C(CSc1ccc(-c2cccnc2)nn1)Nc1ccc(Br)cc1`, the inhibition was -0.4%.
With `Cc1nonc1OCCNCCNc1ccc([N+](=O)[O-])cc1Cl`, the inhibition was 10.9%.
For the molecule `COc1ccccc1NC(=O)CN1CCN(CC(=O)Nc2ccc(OC)c(OC)c2)CC1`, the inhibition was -1.32%.
Next, `COc1ccc(NC(=O)CN2CCN(CC(=O)Nc3ccc4c(c3)OCO4)CC2)cc1`: -4.59%; `CCOC(=O)c1c(C=O)c2ccccc2n1Cc1ccccc1F`: 0.55%.
For `N#CC1=C(N)Oc2n[nH]c(-c3cccs3)c2C1c1ccccc1C(=O)O` (stereo not drawn) the value was -1.81%; for `CCN(CC)C(=O)CC(c1ccc(OC)cc1)c1c(O)cc(OC)cc1OC` (stereo not drawn), -3.84%.
On to `CCN(C(=O)COC(=O)c1[nH]c(=O)[nH]c(=O)c1N)c1ccccc1`, for which the inhibition is -1.59%.
For `C(=N\Nc1nc(Nc2ccccc2)nc(Nc2ccccc2)n1)/c1ccncc1` the value was 0.63%; for `C(=N\Nc1nc(Nc2ccccc2)nc(Nc2ccccc2)n1)/c1cccnc1`, 11.1%.
For `CC(=O)c1c(O)cc(C)n(-c2ccc(F)cc2)c1=O` the value was -1.89%; for `Cc1ccccc1NC(=S)N1CCCC(c2nc3ccccc3[nH]2)C1` (stereo not drawn), 0%.
Next, `Cc1[nH]n(S(=O)(=O)c2ccccc2)c(=O)c1N=Nc1cccc(Cl)c1`: 0.21%; `Cc1[nH][nH]c(=O)c1N=Nc1ccccc1Cl`: -0.87%; `COc1cccc(CNC(=O)Cn2ccc([N+](=O)[O-])n2)c1`: -0.85%.
Take `CCC(=O)Nc1ccc2c(c1)nc(CCNC(=O)c1ccco1)n2C`: the inhibition is 2.89%.
For `CS(=O)(=O)c1ccc2nc(NC(=O)c3ccc(NS(=O)(=O)c4ccc(F)c(F)c4)cc3)sc2c1` the value was -0.5%; for `CS(=O)(=O)c1ccc2nc(NC(=O)c3cccc(NS(=O)(=O)c4ccc(F)c(F)c4)c3)sc2c1`, 60.6%; for `CCN(CC)S(=O)(=O)c1ccc(N2CCOCC2)c(NS(=O)(=O)c2ccc(C(C)C)cc2)c1`, -4.72%.
`Cc1ccc([C@@H]2CC=C(C(=O)O)[C@H](c3ccc(F)cc3)N2S(=O)(=O)c2ccccc2C)cc1`: the inhibition is 0.59%.
Next, `O=C1CCCC(=O)N1c1ccc(F)cc1`: -3.22%; `CCCCN1C(=O)c2ccc(C(=O)Nc3cccnc3)cc2C1=O`: 48.5%.
For `CC1=C(/C=C/C(C)=C/C=C/C(C)=C/C(=O)O)C(C)(C)CCC1` the value was 26.5%.
For `CC1=C(/C=C/C(C)=C/C=C/C(C)=C\C(=O)O)C(C)(C)CCC1` the value was 69.3%; for `N#Cc1ccc(C23CC4CC(CC(C4)C2)C3)[nH]c1=O`, 12.1%.
Take `O=c1cc(C23CC4CC(CC(C4)C2)C3)[nH][nH]1`: the inhibition is 4.36%.
For `Cc1cnc(CN(C)C(=O)CC2C(=O)NCCN2CCCc2ccccc2)[nH]1` (stereo not drawn) the value was -8.51%; for `Cc1nn(C(C)C(=O)NCc2ccccc2F)c(=O)c2nn(-c3ccccc3)c(C)c12` (stereo not drawn), 0.01%; for `CCN1C(=O)[C@H]2[C@@H](c3ccc(-c4ccc(Cl)c(Cl)c4)cc3)N[C@@](Cc3ccccc3)(C(=O)OC)[C@H]2C1=O`, 4.89%.
For `Cc1ccccc1N1CCN(CC(=O)Nc2nccs2)CC1` the value was 6.57%.
For `COc1ccccc1N1CCN(CC(=O)Nc2nccs2)CC1` the value was 6.27%.
Regarding `O=C(CC(=O)NC1CCCCC1)N/N=C/c1ccccc1F`, the inhibition was 7.41%.
Turning to `CCOC(=O)CNC(=O)c1cnc(Nc2ccccc2OC)c2ccccc12`, the inhibition is 2.72%.
With `O=C(O)Cc1c(-c2ccccc2Cl)c2cc(Br)ccc2[nH]c1=O`, the inhibition was 0.9%.
For `O=C(NNc1nc(-c2ccc(F)cc2)cs1)c1ccccc1`, the inhibition was 1.95%.
For `N#Cc1ccc(-c2csc(NNC(=O)c3ccccc3)n2)cc1`, the inhibition is 1.66%.
Next, `Cc1cc(C)c(C#N)c(SCCS(=O)(=O)c2ccc(C(C)(C)C)cc2)n1`: 1.43%.
Next, `CCC(=O)CCC(=O)c1ccc2ccccc2c1`: 9.13%; `O=C1C=C(O)c2c(O)cccc2C1=O`: -6.54%; `COc1cccc2c1C(=O)C=C(C)C2=O`: -8.66%.
For `CC(=O)NC12CC3CC(C1)CC(C(=O)Nc1c(C)n(C)n(-c4ccccc4)c1=O)(C3)C2` the value was -13%; for `COc1ccc(NC(=O)CSc2nnnn2-c2ccc(F)cc2)cc1`, -7.12%; for `C[C@@]12C(=O)N(CCO)CC(=O)N1[C@H](/C=C/c1ccccc1)[C@@H]1C(=O)N(c3ccccc3)C(=O)[C@@H]12`, -1.57%.
`CC(=O)OCC1(C)CN(c2ccccc2)N(C(=O)c2ccc(F)cc2)C1=O` (stereo not drawn): the inhibition was 37.7%.
Next, `CC1(C)CN(c2cccc(C#N)c2)C1=O`: -3.52%; `COc1cccc(CN(C(=O)c2ccccc2Br)C2CCS(=O)(=O)C2)c1` (stereo not drawn): -0.47%.
`CC1(C)CC(=O)C2=C(C1)NC(Nc1nc3ccccc3o1)=NC21CCCC1`: the inhibition is -11%.
For `CC1(C)CC(=O)C2=C(C1)NC(Nc1nc3ccccc3o1)=NC21CCCCC1` the value was -1.05%; for `O=C(CN1C(=O)c2ccccc2S1(=O)=O)NC1CC2CCC1C2` (stereo not drawn), -4.11%; for `CN1CCN(c2ccc(NC(=O)CN3CCOCC3)cc2F)CC1`, -4.73%.
For `C=CCNC(=S)NC(=O)c1csc([N+](=O)[O-])c1` the value was 18.2%; for `CC(C)CNC(=S)NC(=O)c1ccc([N+](=O)[O-])cc1`, 11.6%; for `CCn1c(SCC(=O)N/N=C/c2ccccc2OCC(=O)O)nnc1-c1ccc(OC)cc1`, 1.34%.
On to `Oc1ccc(CNc2ccc(F)cc2)c2cccnc12`, for which the inhibition was -1.78%.
For `Oc1ccc(CN2CCCc3ccccc32)c2cccnc12` the value was -5.25%; for `Oc1ccc(CN2CCN(Cc3ccccc3)CC2)c2cccnc12`, 14.4%.
For `Cc1cccc(NCc2ccc(O)c3ncccc23)c1` the value was 14.1%; for `Cc1ccccc1NCc1ccc(O)c2ncccc12`, 2.36%.
Next, `Oc1ccc(CNc2ccccc2)c2cccnc12`: -3.76%; `OCc1ccc(O)c2ncccc12`: 52.4%.
For the molecule `Cc1cccnc1NCc1ccc(O)c2ncccc12`, the inhibition was 51.8%.
For `COc1ccc(S(=O)(=O)N(Cc2ccc(OC)c(OC)c2)Cc2ccco2)cc1` the value was 12.4%; for `O=C1NNC(=O)C1c1ccccc1`, 0.86%.
Next, `COc1cccc(C2[C@H](C)C3(CCN2C)OCCO3)c1` (stereo partly drawn): 1.26%; `C=CCN(C(=O)c1csnn1)C(C(=O)NCc1ccccc1)c1ccccc1F` (stereo not drawn): 5.11%; `COc1ccc(NC(=S)N2CCC(c3ccccc3)C2)cc1` (stereo not drawn): 0.04%.
As to `CCCC(=O)OCC(=O)Nc1ccc([N+](=O)[O-])cc1C#N`, the inhibition is 0.66%.
Next, `O=C1CCc2cc(S(=O)(=O)NCCc3ccccc3)cc3c2N1CC3`: -3.75%; `CN1CCN(CC(O)COc2ccc(C(=O)O)cc2)CC1` (stereo not drawn): 4%.
For `COc1ccc(C=O)cc1CN1CCCN(Cc2ccccc2F)S1(=O)=O` the value was 9.36%.
`C=CCc1cc(OC)ccc1OCCOCCC(C(=O)OCC)C(=O)OCC`: the inhibition is -13%.
With `C=CCc1cc(C)ccc1OCCOCCC(C(=O)OCC)C(=O)OCC`, the inhibition is -7.06%.
On to `Cc1ccc2[nH]c(C(=O)O)c(-c3ccccc3)c2c1`, for which the inhibition is 6.59%.
As to `O=C(NN=C1CCCC1)c1[nH]c2ccc(Br)cc2c1-c1ccccc1`, the inhibition is 62%.
Next, `CCOC(=O)Cn1cnc2c(nnn2-c2ccc(C)cc2)c1=O`: -14.9%.
For `CCC(NC(=O)c1cc(COc2c(F)cccc2F)on1)c1ccncc1` (stereo not drawn), the inhibition was -2.33%.
With `CC(CN1C(C)CCCC1C)OC(=O)c1cccc(F)c1` (stereo not drawn), the inhibition was 3.14%.
As for `CC(C)C1CC(CCN)(Cc2ccccc2)CCO1` (stereo not drawn), the inhibition is 1.79%.
In the case of `COc1ccc2cc(C#N)c(N3CCN(C(=O)c4ccccc4C)CC3)nc2c1`, the inhibition was 11.1%.
On to `COc1ccc2cc(C#N)c(N3CCOCC3)nc2c1`, for which the inhibition is 3.82%.
